Gli-Sufu block: Gli-Sufu pathway antagonism | actives 0.74% (n = 340,000) | Sufu-KO-LIGHT fibroblasts, Gli luciferase reporter luminescence | inhibition, % at 5 µM | AID 588413;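 active = inhibition above about 55%, limit read from the data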;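 also: 0% = DMSO-treated cells and 100% = wells with medium but no cells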
Beta cell apopt: beta cell apoptosis inhibition; INS-1E cytokine-induced death, ATP luminescence, 48 h; percent of positive-control rescue, neutral wells zero; protection from apoptosis, % (test concentration not listed); actives 0.8% (n = 300,000);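 active = Every replicate reaches about 75%, or at least half do and their mean reaches it too, limit read from the data; inconclusive = At least half of replicates reach the limit but their mean does not; inactive = Under half of replicates reach the limit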;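 also: 0% = cytokine-treated negative control wells and 100% = positive control rescue; higher means more ATP so stronger rescue from cytokine killing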
Mdm2 MdmX PPI: disrupts the human Mdm2-MdmX interaction; O15151+Q00987; SaOS-2 split-luciferase Mdm2/MdmX complementation, luminescence; inhibition, % at 8 µM; actives 3% (n = 330,000);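 active = inhibition of at least 50% at 8 µM in the primary screen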
Target sequence (O15151 whole entry, looked up): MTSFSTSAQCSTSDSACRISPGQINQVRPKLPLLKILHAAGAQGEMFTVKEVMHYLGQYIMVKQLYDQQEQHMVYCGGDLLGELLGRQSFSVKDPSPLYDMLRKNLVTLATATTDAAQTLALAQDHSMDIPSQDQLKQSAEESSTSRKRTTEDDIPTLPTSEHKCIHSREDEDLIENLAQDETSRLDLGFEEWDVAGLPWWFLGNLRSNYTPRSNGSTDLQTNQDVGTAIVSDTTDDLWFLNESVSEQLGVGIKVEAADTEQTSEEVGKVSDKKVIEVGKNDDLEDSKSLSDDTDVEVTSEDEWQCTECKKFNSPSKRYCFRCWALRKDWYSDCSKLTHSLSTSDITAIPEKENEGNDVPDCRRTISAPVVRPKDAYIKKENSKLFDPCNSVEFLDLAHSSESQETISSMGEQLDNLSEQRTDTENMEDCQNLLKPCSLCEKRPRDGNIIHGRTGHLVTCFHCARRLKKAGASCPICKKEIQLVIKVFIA
Target sequence (Q00987 whole entry, looked up): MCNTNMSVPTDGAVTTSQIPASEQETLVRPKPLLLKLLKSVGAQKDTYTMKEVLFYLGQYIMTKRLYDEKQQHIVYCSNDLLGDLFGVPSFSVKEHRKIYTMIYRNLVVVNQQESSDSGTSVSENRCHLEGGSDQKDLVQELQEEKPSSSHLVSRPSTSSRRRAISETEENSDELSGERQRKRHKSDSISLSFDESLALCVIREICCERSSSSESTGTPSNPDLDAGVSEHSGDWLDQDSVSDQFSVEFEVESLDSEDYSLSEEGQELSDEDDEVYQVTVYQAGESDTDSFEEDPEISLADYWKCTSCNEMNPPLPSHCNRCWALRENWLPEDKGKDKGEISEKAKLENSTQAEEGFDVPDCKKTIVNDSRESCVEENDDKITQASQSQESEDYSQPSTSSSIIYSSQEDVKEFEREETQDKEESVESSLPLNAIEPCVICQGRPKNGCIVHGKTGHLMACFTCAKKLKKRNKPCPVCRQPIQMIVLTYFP
PAX8 inh HTS: PAX8 transcriptional activity inhibition. actives 1.2% (n = 360,000). RMG-I TPO-luciferase reporter, SteadyGlo, 24 h. inhibition, % at 12.6 µM. AID 652154;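 active = mean replicate inhibition at least 60% with every replicate also reaching 60%; inconclusive = only one of the two criteria is met; inactive = mean below 60% and not all replicates reaching 60%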;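 also: luciferase light reporting Pax8 driven TPO promoter activity; plate controls were median of neutral control wells for no effect and mitoxantrone controls for full effect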
CSC inhib: blocks cancer stem cells | AID 2717 | actives 1.1% (n = 300,000) | cancer stem cell-like cells viability, luminescence | inhibition, % at 7.5 µM; in the data active = inhibition above about 75%; inconclusive = no clear call, values can overlap the other calls; tested in HMLE shEcad cells
Shn3 inh set2: Schnurri-3 reporter inhibition in Clone20 osteoblasts. Clone20 osteoblast Shn3 3'UTR firefly luciferase, 24 h. inhibition, % at 12.5 µM. actives 0.52% (n = 360,000). AID 588674;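 active = mean inhibition of at least 75% with every replicate also reaching 75%; inconclusive = mean inhibition at least 75% but some replicate below; inactive = mean inhibition below 75%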;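 also: 0% = median of neutral control wells and 100% = pilot-screen positive control compound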
Starred values were filed as active, the others as inactive; ! = a repeat was not active. Only some compounds are listed: those with a hit (about 4% of all), similar ones and a draw of the others.

How did CNC[C@@H]1OCCCC[C@@H](C)Oc2ccc(NC(=O)c3ccncc3)cc2C(=O)N([C@H](C)CO)C[C@@H]1C do in these assays?
PAX8 inh HTS: -23.3

Results for CN(C)CCN(C(=O)c1ccc(S(=O)(=O)N2CCCC2)cc1)c1nc2ccc(Br)cc2s1 ?
Gli-Sufu block: 7.4; Beta cell apopt: 0.7; Mdm2 MdmX PPI: 13.9; PAX8 inh HTS: -10.7; CSC inhib: -18.2; Shn3 inh set2: -6.9

Results for CN1/C(=C\C(=O)C[n+]2ccc(C(=O)c3ccccc3)cc2)C(C)(C)c2ccccc21 ?
Gli-Sufu block: 3.4; Beta cell apopt: 103.0*; Mdm2 MdmX PPI: 15.4; PAX8 inh HTS: inconclusive; CSC inhib: 3.7; Shn3 inh set2: -10.4

Results for O=S(=O)(c1cccs1)N1CCN(CC(O)COc2cc(Cl)ccc2Cl)CC1 (stereo not drawn) ?
Gli-Sufu block: 39.8; Beta cell apopt: 83.2*; Mdm2 MdmX PPI: 15.4; PAX8 inh HTS: 39.8; CSC inhib: 22.4; Shn3 inh set2: 79.8

What do the screens show for `C[C@@H]1CN([C@H](C)CO)C(=O)c2cc(NC(=O)Nc3ccccc3)ccc2O[C@@H](C)CCCCO[C@@H]1CN(C)C`?
PAX8 inh HTS: 4.5

What do the screens show for `O=C(C[C@@H]1CC[C@H]2[C@@H](COC[C@@H](O)CN2Cc2nccs2)O1)NCc1ccccc1`?
PAX8 inh HTS: -13.1

How did COc1ccc(-c2csc(N(CCCN(C)C)C(=O)c3ccccc3F)n2)cc1 do in these assays?
Gli-Sufu block: 25.4; Mdm2 MdmX PPI: 34.9; PAX8 inh HTS: 62.8*; CSC inhib: 8.9; Shn3 inh set2: 14.4

How did COC(=O)c1ccccc1Nc1cc(C)nc2nc(C)nn12 do in these assays?
Gli-Sufu block: -7.5; Beta cell apopt: -0.3; Mdm2 MdmX PPI: 12.5; PAX8 inh HTS: -12.9; CSC inhib: -13.7; Shn3 inh set2: -4.8

How did CC(C)NC(=O)N(C)C[C@@H]1Oc2c(NC(=O)Nc3ccc(C(F)(F)F)cc3)cccc2C(=O)N([C@H](C)CO)C[C@H]1C do in these assays?
PAX8 inh HTS: 5.3

How did CN(C)C(=O)c1cccc(-c2ccc3c(c2)[C@H]2[C@H](CCN2C(=O)C2CCCCC2)[C@@H](CO)N3)c1 do in these assays?
PAX8 inh HTS: 4.3

How did O=c1c(Br)ccc(Br)cc1Br do in these assays?
Gli-Sufu block: 4.3; PAX8 inh HTS: 117.7*; Shn3 inh set2: 96.5*

What do the screens show for `O=[N+]([O-])c1ccc(O)c2ncccc12`?
Gli-Sufu block: 12.8; Beta cell apopt: 97.0*; Mdm2 MdmX PPI: 46.1; PAX8 inh HTS: 24.8; CSC inhib: 82.2*; Shn3 inh set2: 56.5

How did COc1cc(N)ccc1Nc1c2ccccc2nc2ccccc12 do in these assays?
Shn3 inh set2: 38.3

How did O=C(Nc1ccc(Cl)c(Cl)c1)N[C@@H]1CC[C@H](CCn2cc(C3CC3)nn2)O[C@@H]1CO do in these assays?
PAX8 inh HTS: 17.3

How did O=C(NCC(c1cccs1)N1CCOCC1)c1ccc(Cl)s1 (stereo not drawn) do in these assays?
Gli-Sufu block: 12.3; Beta cell apopt: 1.7; Mdm2 MdmX PPI: 25.7; CSC inhib: 77.9*; Shn3 inh set2: 18.6

Results for COc1cccc(-c2ccc([C@H]3[C@@H](CO)N4C(=O)CN(C(=O)C5CCCC5)C[C@@H]34)cc2)c1 ?
PAX8 inh HTS: -10.3

Results for CSC(=Nc1ccccc1)N=C(SCc1ccccc1)N(C)C ?
Gli-Sufu block: 25.3; PAX8 inh HTS: 100.5*; Shn3 inh set2: 93.0*

How did O=C(C[C@@H]1CC[C@H]2[C@@H](COC[C@H](O)CN2Cc2ccccc2F)O1)NC1CCC1 do in these assays?
PAX8 inh HTS: 22.4

What do the screens show for `C[C@@H]1CN([C@@H](C)CO)C(=O)c2cc(NC(=O)Nc3ccc(F)cc3)ccc2O[C@@H](C)CCCCO[C@H]1CN(C)Cc1ccc(Cl)c(Cl)c1`?
PAX8 inh HTS: 71.8*

How did C[C@@H]1CCCCO[C@@H](CN(C)CC2CC2)[C@@H](C)CN([C@H](C)CO)C(=O)c2cc(NC(=O)Nc3ccc(C(F)(F)F)cc3)ccc2O1 do in these assays?
PAX8 inh HTS: -1.2

Results for O=C(C[C@@H]1CC[C@@H]2[C@H](COC[C@@H](O)CN2C(=O)c2ccccc2F)O1)NCc1ccccc1 ?
PAX8 inh HTS: -8.0

How did Cc1nnc(N/N=C/c2ccccc2C(F)(F)F)n1N do in these assays?
Gli-Sufu block: 4.2; Beta cell apopt: -4.7; Mdm2 MdmX PPI: 18.9; PAX8 inh HTS: 84.8*; CSC inhib: -4.7; Shn3 inh set2: 7.7

What do the screens show for `O=C(COc1cc2oc(=O)c3c(c2cc1Cl)CCC3)NCCCN1CCCC1=O`?
Gli-Sufu block: -6.9; Beta cell apopt: 5.9; Mdm2 MdmX PPI: -1.0; PAX8 inh HTS: -10.6; CSC inhib: -5.2; Shn3 inh set2: -13.2

Results for COc1cc2cccc(OC)c(=O)c2c(O)c1OC ?
Gli-Sufu block: -24.4; Beta cell apopt: -1.5; Mdm2 MdmX PPI: -39.7; PAX8 inh HTS: -60.2; CSC inhib: 13.2; Shn3 inh set2: -29.6

How did CCN1c2ccccc2N(C)C1(C)c1ccccc1 (stereo not drawn) do in these assays?
Gli-Sufu block: 37.6; Beta cell apopt: 106.3*; CSC inhib: 43.1; Shn3 inh set2: 89.1*

How did C=C[C@H](OC)[C@@H](OC(=O)Nc1ccc(SC)cc1)c1ccc(OCCO)cc1 do in these assays?
PAX8 inh HTS: -17.9

Results for CC(C)NC(=S)NC(c1ccccc1)(c1ccccc1)c1ccccc1 ?
Gli-Sufu block: 29.4; Beta cell apopt: 111.6*; Mdm2 MdmX PPI: 49.8; PAX8 inh HTS: 30.9; CSC inhib: 25.1; Shn3 inh set2: 9.8

What do the screens show for `CC(C)NC(=O)N(C)C[C@@H]1Oc2ccc(NS(=O)(=O)c3ccc(F)cc3)cc2C(=O)N([C@@H](C)CO)C[C@H]1C`?
PAX8 inh HTS: -8.3

How did C=CCN1C(=O)[C@]2(O[C@H](CCn3cc(CCO)nn3)[C@@H]([Si](C)(C)c3ccc(OC)cc3)[C@@H]2C)c2cc(N3C(=O)c4cccc5cccc3c45)ccc21 do in these assays?
PAX8 inh HTS: 97.4*

How did O=C(C1CCCN1S(=O)(=O)c1ccc(Cl)cc1)N1CCOCC1 (stereo not drawn) do in these assays?
Gli-Sufu block: 7.5; Beta cell apopt: -2.7; Mdm2 MdmX PPI: 10.5; PAX8 inh HTS: 2.9; CSC inhib: -3.6; Shn3 inh set2: -3.2

How did CC(=O)NC(c1ccc(N(C)C)cc1)c1cc(Cl)c2cccnc2c1O (stereo not drawn) do in these assays?
PAX8 inh HTS: 84.6*; Shn3 inh set2: 67.6

What do the screens show for `C[C@@H]1CCCCO[C@@H](CN(C)Cc2ccc(C(F)(F)F)cc2)[C@@H](C)CN([C@@H](C)CO)C(=O)c2cc(NS(C)(=O)=O)ccc2O1`?
PAX8 inh HTS: -5.3

What do the screens show for `CCc1ccc(-c2cc(C)no2)cc1S(=O)(=O)N1CCN(c2ccccc2OC)CC1`?
Gli-Sufu block: -11.5; Beta cell apopt: -2.8; Mdm2 MdmX PPI: 25.3; PAX8 inh HTS: 20.0; CSC inhib: -12.2; Shn3 inh set2: 39.1
